Experimental data published in PubChem BioAssay AID1159580 (chemical genetic matrix, 2015).
Several values for one entry are separate records, joined by “and”; a condition that tells them apart may be missing. Equal values may be shown once. Among all 5,500 compounds or so, about 2,000 (36%) were called active. Roughly 18% stayed inconclusive and do not appear here. No stated cut-off is given here; in the data, active means normalized growth mostly below about 0.91 (no sharp cut-off); inconclusive means no clear call, values can overlap the other calls; inactive means mostly above about 0.92. This is one part of the list.

Test: chemical genetic growth profiling, strain panel (AID 1159580);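 further: tested at 20 µM; growth read once vehicle control cultures reached saturation at 30 °C; 1 = growth at the plate median or of vehicle wells; lower values mean less growth of the strain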
Settings: S. cerevisiae deletion strains, growth OD

Measured: normalized growth

CCCNC(=O)NS(=O)(=O)c1ccc(Cl)cc1
inactive: locus YAL013W, strain DEP1, active compounds read low 1.01 and 0.978 | locus YAL021C, strain ccr4, active compounds read low 1.02 | locus YAL026C, strain drs2, active compounds read low 1.01 | locus YAL030W, strain snc1, active compounds read low 1.01 | locus YAL040C, strain CLN3, active compounds read low 1.09 | locus YBL061C, strain skt5, active compounds read low 1.01 | locus YBR009C, strain hhf1, active compounds read low 1.02 | locus YBR021W, strain FUR4, active compounds read low 1.03 | locus YBR023C, strain chs3, active compounds read low 1.02 | locus YBR171W, strain sec66, active compounds read low 1.01 | locus YBR229C, strain ROT2, active compounds read low 0.993 | locus YBR231C, strain swc5, active compounds read low 1.01 | locus YBR279W, strain paf1, active compounds read low 1.01 | locus YCL011C, strain gbp2, active compounds read low 1 | locus YCL016C, strain dcc1, active compounds read low 1.01 | locus YCL029C, strain bik1, active compounds read low 1.01 | locus YCL061C, strain MRC1 (second series), active compounds read low 0.997 | locus YCL069W, strain vba3, active compounds read low 1.01 | locus YCR088W, strain abp1, active compounds read low 0.996 | locus YDL005C, strain med2, active compounds read low 1.01 | locus YDL035C, strain GPR1, active compounds read low 1 | locus YDL040C, strain nat1, active compounds read low 1.01 | locus YDL074C, strain BRE1, active compounds read low 1.01 | locus YDL101C, strain DUN1, active compounds read low 1.03 | locus YDL134C, strain PPH21, active compounds read low 1 | locus YDL185W, strain tfp1, active compounds read low 1 | locus YDL192W, strain arf1, active compounds read low 1.03 | locus YDR001C, strain nth1, active compounds read low 1.01 | locus YDR069C, strain doa4, active compounds read low 1.03 | locus YDR101C, strain arx1, active compounds read low 1.01 | locus YDR137W, strain rgp1, active compounds read low 0.994 | locus YDR150W, strain NUM1, active compounds read low 0.986 and 1 | locus YDR159W, strain sac3, active compounds read low 1.01 | locus YDR162C, strain NBP2, active compounds read low 0.984 | locus YDR195W, strain ref2 1.03 | locus YDR297W, strain sur2, active compounds read low 1.02 | locus YDR318W, strain mcm21, active compounds read low 1.01 | locus YDR334W, strain swr1, active compounds read low 1.01 | locus YDR335W, strain msn5, active compounds read low 1.02 | locus YDR363W, strain ESC2, active compounds read low 0.97 | locus YDR388W, active compounds read low 1.01 | locus YDR392W, strain spt3, active compounds read low 1 | locus YDR502C, strain sam2, active compounds read low 1.05 | locus YEL003W, strain gim4, active compounds read low 1.02 | locus YEL037C, strain rad23, active compounds read low 1.01 | locus YEL061C, strain CIN8 (second series), active compounds read low 1.02 | locus YEL061C, strain CIN8, active compounds read low 0.997 | locus YER002W, strain NOP16, active compounds read low 1.01 | locus YER015W, strain faa2, active compounds read low 1.02 | locus YER016W, strain bim1, active compounds read low 0.989 | locus YER110C, active compounds read low 0.998 | locus YER111C, strain swi4, active compounds read low 1.02 | locus YER155C, strain BEM2 (second series), active compounds read low 1.03 | locus YER155C, strain BEM2, active compounds read low 1.01 | locus YER167W, strain BCK2, active compounds read low 1 | locus YFR010W, strain ubp6, active compounds read low 1.04 | locus YGL078C, strain dbp3, active compounds read low 1.02 | locus YGL167C, strain pmr1, active compounds read low 0.991 | locus YGL173C, strain kem1, active compounds read low 1.02 | locus YGL227W, strain vid30, active compounds read low 1.02 | locus YGL240W, strain doc1, active compounds read low 1.03 | locus YGL248W, strain PDE1, active compounds read low 1.03 | locus YGL253W, strain hxk2, active compounds read low 1.01 | locus YGR135W, strain pre9, active compounds read low 1.05 | locus YGR229C, strain SMI1, active compounds read low 0.994 | locus YGR252W, strain gcn5, active compounds read low 1.07 | locus YHR013C, strain ard1, active compounds read low 1.05 | locus YHR027C, strain rpn1, active compounds read low 1.01 | locus YHR030C, strain SLT2, active compounds read low 0.991 and 1.01 | locus YHR079C, strain IRE1 (second series), active compounds read low 1.01 | locus YHR079C, strain IRE1, active compounds read low 0.986 | locus YHR094C, strain hxt1, active compounds read low 1.01 | locus YHR129C, strain ARP1, active compounds read low 1.01 | locus YHR142W, strain chs7, active compounds read low 1.04 | locus YHR200W, strain rpn10, active compounds read low 1.01 | locus YIL066C, strain RNR3, active compounds read low 0.998 | locus YIL073C, strain SPO22, active compounds read low 1.02 | locus YIL125W, strain kgd1, active compounds read low 0.997 | locus YIR030C, strain dcg1, active compounds read low 0.997 | locus YJL092W, strain hpr5, active compounds read low 1 | locus YJL095W, strain BCK1 (second series), active compounds read low 1.02 | locus YJL095W, strain BCK1, active compounds read low 1.05 and 0.979 | locus YJL115W, strain asf1, active compounds read low 1.02 | locus YJL129C, strain trk1, active compounds read low 1.02 | locus YJL134W, strain LCB3, active compounds read low 0.996 | locus YJL154C, strain vps35, active compounds read low 1.01 | locus YJL164C, strain tpk1, active compounds read low 1.01 | locus YJL166W, strain qcr8, active compounds read low 1.01 | locus YJL168C, strain set2, active compounds read low 1.01 | locus YJL187C, strain SWE1 (second series), active compounds read low 1.03 | locus YJR043C, strain POL32, active compounds read low 1 | locus YJR066W, strain TOR1, active compounds read low 0.983 | locus YKL009W, strain mrt4, active compounds read low 1.01 | locus YKL068W, active compounds read low 0.984 | locus YKL085W, strain MDH1 (second series), active compounds read low 0.979 | locus YKL085W, strain MDH1, active compounds read low 0.979 | locus YKL160W, strain elf1, active compounds read low 1.02 | locus YKR001C, strain vps1, active compounds read low 0.992 | locus YKR026C, strain gcn3, active compounds read low 0.99 | locus YKR091W, strain srl3, active compounds read low 1.01 | locus YLL001W, strain dnm1, active compounds read low 1.01 | locus YLL026W, active compounds read low 1.02 | locus YLL041C, strain sdh2, active compounds read low 0.991 | locus YLR027C, strain aat2, active compounds read low 1.01 | locus YLR039C, strain RIC1, active compounds read low 0.967 | locus YLR058C, strain SHM2, active compounds read low 1.02 | locus YLR102C, strain apc9, active compounds read low 1 | locus YLR113W, strain HOG1, active compounds read low 0.99 | locus YLR221C, strain rsa3, active compounds read low 1 | locus YLR258W, strain gsy2, active compounds read low 1.01 | locus YLR262C, strain YPT6 (second series), active compounds read low 1 | locus YLR262C, strain YPT6, active compounds read low 0.977 | locus YLR268W, strain sec22, active compounds read low 1.01 | locus YLR320W, strain mms22, active compounds read low 1.02 | locus YLR330W, strain CHS5, active compounds read low 1 | locus YLR342W, strain FKS1 (second series), active compounds read low 0.984 | locus YLR342W, strain FKS1, active compounds read low 1.02 | locus YLR357W, strain rsc2, active compounds read low 1.03 | locus YLR370C, strain arc18, active compounds read low 1.02 | locus YLR371W, strain rom2, active compounds read low 0.997 | locus YLR384C, strain iki3, active compounds read low 1.03 | locus YLR418C, strain cdc73, active compounds read low 1.08 | locus YML016C, strain PPZ1, active compounds read low 0.997 | locus YML032C, strain rad52, active compounds read low 0.996 | locus YML120C, strain ndi1, active compounds read low 1.02 | locus YML124C, strain tub3, active compounds read low 0.997 | locus YMR058W, strain fet3, active compounds read low 1 | locus YMR078C, strain ctf18, active compounds read low 1 | locus YMR125W, strain sto1, active compounds read low 1 | locus YMR129W, active compounds read low 1.01 | locus YMR205C, strain PFK2, active compounds read low 1.02 | locus YMR223W, strain ubp8, active compounds read low 1.03 | locus YMR231W, strain pep5, active compounds read low 1.01 | locus YMR263W, strain SAP30, active compounds read low 0.991 | locus YMR307W, strain GAS1, active compounds read low 1.09 | locus YNL067W, strain RPL9B, active compounds read low 1.03 | locus YNL071W, strain lat1, active compounds read low 1.03 | locus YNL128W, strain TEP1, active compounds read low 1.01 | locus YNL153C, strain GIM3, active compounds read low 1.02 and 1.01 | locus YNL175C, strain NOP13, active compounds read low 1.02 | locus YNL183C, strain NPR1, active compounds read low 0.935 | locus YNL197C, strain WHI3, active compounds read low 1.02 | locus YNL209W, strain ssb2, active compounds read low 1 | locus YNL224C, strain SQS1, active compounds read low 0.983 | locus YNL233W, strain BNI4, active compounds read low 1.02 | locus YNL248C, strain rpa49, active compounds read low 1.09 | locus YNL250W, strain rad50, active compounds read low 1 | locus YNL271C, strain bni1, active compounds read low 1.01 | locus YNL298W, strain CLA4, active compounds read low 0.99 | locus YNL307C, strain MCK1, active compounds read low 1.01 | locus YNL322C, strain KRE1 (second series), active compounds read low 1 | locus YNL322C, strain KRE1, active compounds read low 0.988 | locus YNR049C, strain mso1, active compounds read low 1.02 | locus YNR052C, strain pop2, active compounds read low 1.01 | locus YOL012C, strain htz1 0.677 | locus YOL147C, strain pex11, active compounds read low 0.996 | locus YOR001W, strain rrp6, active compounds read low 1.02 | locus YOR061W, strain CKA2, active compounds read low 1.01 | locus YOR069W, strain VPS5, active compounds read low 0.992 | locus YOR070C, strain gyp1, active compounds read low 1.01 | locus YOR080W, strain dia2, active compounds read low 1.03 | locus YOR083W, strain WHI5 (second series), active compounds read low 0.985 | locus YOR083W, strain WHI5, active compounds read low 1.01 | locus YOR106W, strain vam3, active compounds read low 1.01 | locus YOR136W, strain idh2, active compounds read low 1 | locus YOR144C, strain elg1, active compounds read low 1.01 | locus YOR184W, strain ser1, active compounds read low 1.01 | locus YOR231W, strain MKK1, active compounds read low 0.971 | locus YOR265W, strain rbl2, active compounds read low 1.01 | locus YOR270C, strain vph1, active compounds read low 1.01 | locus YOR290C, strain snf2, active compounds read low 1.02 | locus YOR316C, strain cot1, active compounds read low 1 | locus YPL051W, strain arl3, active compounds read low 1.02 | locus YPL078C, strain atp4, active compounds read low 1.02 | locus YPL106C, strain sse1, active compounds read low 1.03 | locus YPL240C, strain hsp82, active compounds read low 1.01 | locus YPL241C, strain CIN2, active compounds read low 0.997 | locus YPL256C, strain CLN2, active compounds read low 0.975 | locus YPR119W, strain clb2, active compounds read low 0.999 | locus YPR141C, strain kar3, active compounds read low 1 | locus YPR163C, strain tif3, active compounds read low 1 | locus YPR167C, strain met16, active compounds read low 1 | strain wtn01, active compounds read low 1.01
